These results are taken from ChEMBL document CHEMBL3433997, “St. Jude Leishmania screening dataset” (2016).

A word on the inhibition: it is the relative decrease from the control value, in per cent.

One test deals with Solute carrier family 2, facilitated glucose transporter member 1 (Homo sapiens) (UniProt P11166). The experiment in a line: ST_JUDE_LEISH: Cytotoxicity at 2uM final concentration against transgenic Leishmania Mexicana promastigotes LmGLUT1 that are glucose transport deficient and complemented with the human glucose transporter GLUT1. Activity is measured by DNA content using SYBR green in vitro. The test is classed as functional.
Chain of Solute carrier family 2, facilitated glucose transporter member 1 (Homo sapiens) (P11166 whole entry): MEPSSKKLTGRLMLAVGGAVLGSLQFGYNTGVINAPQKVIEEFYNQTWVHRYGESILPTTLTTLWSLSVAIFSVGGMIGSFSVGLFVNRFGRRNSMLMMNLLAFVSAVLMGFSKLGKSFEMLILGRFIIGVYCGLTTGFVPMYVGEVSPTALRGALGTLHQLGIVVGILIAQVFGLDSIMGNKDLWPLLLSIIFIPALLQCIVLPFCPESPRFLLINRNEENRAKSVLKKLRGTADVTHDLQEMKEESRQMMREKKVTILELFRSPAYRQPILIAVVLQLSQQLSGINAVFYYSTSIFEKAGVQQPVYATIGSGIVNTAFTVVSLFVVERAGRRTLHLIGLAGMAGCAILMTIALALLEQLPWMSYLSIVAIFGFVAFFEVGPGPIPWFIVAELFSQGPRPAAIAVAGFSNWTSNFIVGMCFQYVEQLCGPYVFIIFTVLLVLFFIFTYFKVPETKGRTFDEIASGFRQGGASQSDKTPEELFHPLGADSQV
As to `COC(=O)c1ccc(OCC(C)NCC(O)c2cccc(C(F)(F)F)c2)cc1` (stereo not given), the inhibition was determined as 10.7%.

Regarding `O=C(Nc1cccc(-c2nn3ncccc3c2-c2ccnc(Nc3cccnc3)n2)c1)c1c(F)cccc1F`, the inhibition amounted to 1.51%.

Consider `CCCNCc1ccc(-c2ccc(CN(Cc3ccc4c(c3)OCO4)C(=O)Cc3cccnc3)cc2)nc1`, for which the inhibition was 23.9%.

For the compound `CC(C)Cn1c(Sc2ccc(C#N)c([N+](=O)[O-])c2)nnc1-c1ccccc1Cl`, the inhibition worked out at 3.45%.

In the case of `O=C(Nc1ccc(Cn2ncc(N3CCNCC3)c(Cl)c2=O)cc1)Nc1ccc(-c2ccccc2)cc1`, the inhibition was determined as 4.36%.

As to `CN(C)C(=O)O[C@@H]1CN[C@H](C#Cc2cc3ncnc(Nc4ccc5c(cnn5Cc5cccc(F)c5)c4)c3s2)C1`, the inhibition was 10.1%.

For `Clc1ccc2c(NN=Cc3ccco3)ccnc2c1`, the inhibition came to 3.59%.

On to `OC(CNCCc1ccccc1)Cn1c2ccc(Cl)cc2c2cc(Cl)ccc21` (stereo not given), for which the inhibition was -1.53%.

Turning to `Cc1cc(C=C(P(=O)(OC(C)C)OC(C)C)P(=O)(OC(C)C)OC(C)C)c2ccccc2c1O`, the inhibition is 6.71%.

Turning to `Nc1nccc2ccc(-c3ccc4nccn4c3)cc12`, the inhibition was found to be 3.49%.

With `Oc1ccc(Br)cc1C(O)CNCc1ccccc1OCc1ccccc1` (stereo not given), the inhibition was found to be 2.85%.

Consider `O=c1cc(NCCCNCc2cn(S(=O)(=O)c3ccccc3)c3ccccc23)[nH]c2ccccc12`, for which the inhibition was -0.4%.

`O=C(C=Cc1ccc(Cl)c(Cl)c1)NC1CCN(CCc2ccccc2)CC1`: the inhibition amounted to 0.9%.

For the compound `CC(C)N(Cc1ccccc1)C(=O)CN1C(=O)COc2ccc(S(=O)(=O)N3CCCCCC3)cc21`, the inhibition was found to be 4.92%.

Regarding `COc1cc2ncnc(Nc3ccc(OCc4ccccc4)c(OCc4ccccc4)c3)c2cc1OC`, the inhibition amounted to 4.65%.

On to `CN(C(=O)c1ccccc1)C1c2cc(C#N)ccc2OC(C)(C)C1O` (stereo not given), for which the inhibition came to 0.42%.

For `Cc1cnc(NCC2CCCCC2)nc1N[C@@H](CC(C)C)C(=O)Nc1ccccc1`, the inhibition came to 2.17%.

For `CNC(=O)Cc1ccc(C(=O)Nc2cccc(-c3ccc(-c4nc5cccc(C)c5[nH]4)s3)c2)cc1`, the inhibition is 3.65%.

For the compound `CN1CCN(c2cc(NC(=O)c3ccc(-c4ccc(C#N)cc4)cc3)ccc2Cl)CC1`, the inhibition was 0.4%.

For the compound `CCOc1ccc2c(=NN=Cc3cccc(F)c3)cc(C)[nH]c2c1`, the inhibition amounted to 6%.

For `CCCc1ccc(S(=O)(=O)NC2CCN(c3ccnc(Nc4ccc(F)cc4)n3)C2)cc1` (stereo not given), the inhibition stood at 0.73%.

On to `COc1ccc2nccc(N3CCC(NCCNCc4ccc5c(n4)NC(=O)CO5)C3)c2n1` (stereo not given), for which the inhibition was 1.29%.

Turning to `CC(C)C[C@H](NC(=O)c1ccc(OCCN2CCOCC2)cc1)C(=O)NC(/C=N/N1CCCC1=O)C(C)C` (stereo not given in full), the inhibition amounted to 2.27%.

Take `CNc1ccc(CNCc2cccc(-c3ccc(-c4nc5cccc(C)c5[nH]4)s3)c2)cc1`: the inhibition stood at 8.15%.

`CC(=O)Nc1cccc(-c2cnc(N)c3cc(-c4ccc5c(c4)OCO5)ccc23)c1`: the inhibition is 7.5%.

Consider `COc1nc2c(N3CCN(CCNCc4ccc5c(n4)NC(=O)CS5)CC3)ccnc2cc1F`, for which the inhibition was 0.45%.

For the compound `O=C1CCCN1CCCNCc1ccc(-c2ccc(-c3nc4cc(C(F)(F)F)ccc4[nH]3)cc2)cc1`, the inhibition stood at 3.36%.

For the compound `FC(F)(F)c1ccc2[nH]c(-c3ccc(-c4ccc(CNCC5CCCO5)cc4)cc3)nc2c1` (stereo not given), the inhibition worked out at 3.49%.

As to `O=C(Nc1ccc(-c2csc(-c3nc4ccccc4[nH]3)c2)cc1)Nc1ccc(F)c(F)c1F`, the inhibition was determined as 0.67%.

Consider `CCC[C@@H]([C@@H](Cc1ccc(C)s1)C(=O)N[C@@H](CNC(C)=O)C(=O)Nc1nccs1)N(O)C=O`, for which the inhibition came out at 12%.

Take `O=C(Nc1ccc(-c2cccc(-c3nc4ccccc4[nH]3)c2)cc1)Nc1ccc2c(c1)OCO2`: the inhibition is 1.87%.

On to `O=C(NC1CCC(N2CCC(O)(c3ccc(F)cc3)CC2)CC1)c1cc2ccccc2[nH]1` (stereo not given), for which the inhibition was 1.2%.

Regarding `COc1ccc2nccc(N3CCC(CCNCc4ccc5c(n4)NC(=O)CO5)CC3)c2n1`, the inhibition came out at 0.66%.

On to `CCn1c(Sc2ccc(C#N)c([N+](=O)[O-])c2)nnc1-c1cc(OC)cc(OC)c1`, for which the inhibition was determined as 1.62%.

For `OCCN1CCN(Cc2cccc(-c3ccc(-c4nc5cc(C(F)(F)F)ccc5[nH]4)s3)c2)CC1`, the inhibition turned out to be 2.38%.

In the case of `CCC(=O)Nc1cc(=O)[nH]c2nc(-c3ccc(Cl)cc3)nn12`, the inhibition was -1.32%.

Take `CN1CCC(N2CCN(Cc3ccc(-c4ccc(-c5nc6ccccc6[nH]5)s4)cc3)CC2)CC1`: the inhibition amounted to 8.42%.

On to `COc1cc2nc(N3CCN(C(=O)c4ccco4)CC3)nc(NCc3ccccc3)c2cc1OC`, for which the inhibition was found to be 14.9%.

Consider `CC(C)c1ccc(N2CCN(CCCCNC(=O)c3ccc(NC(=O)c4cc(Cl)cc(Cl)c4)cc3)CC2)cc1`, for which the inhibition is -0.22%.

As for `O=C(NC1CCN(CCCc2ccccc2)CC1)c1ccc(-c2cccc(C(F)(F)F)c2)s1`, the inhibition is 1.95%.

In a further test the target is Hexose transporter 1 (Plasmodium falciparum) (UniProt O97467). The test can be described thus: ST_JUDE_LEISH: Cytotoxicity at 2uM final concentration against transgenic Leishmania Mexicana promastigotes LmPfHT that are glucose transport deficient and complemented with the Plasmodium falciparum hexose transporter. Activity is measured by DNA content using SYBR green in vitro. The test is classed as functional.
For `COC(=O)c1ccc(OCC(C)NCC(O)c2cccc(C(F)(F)F)c2)cc1` (stereo not given), the inhibition worked out at 8.32%.

Take `O=C(Nc1cccc(-c2nn3ncccc3c2-c2ccnc(Nc3cccnc3)n2)c1)c1c(F)cccc1F`: the inhibition came to 3.78%.

As to `CCCNCc1ccc(-c2ccc(CN(Cc3ccc4c(c3)OCO4)C(=O)Cc3cccnc3)cc2)nc1`, the inhibition stood at 15.2%.

Regarding `CC(C)Cn1c(Sc2ccc(C#N)c([N+](=O)[O-])c2)nnc1-c1ccccc1Cl`, the inhibition was found to be 4.02%.

On to `O=C(Nc1ccc(Cn2ncc(N3CCNCC3)c(Cl)c2=O)cc1)Nc1ccc(-c2ccccc2)cc1`, for which the inhibition was found to be 2.78%.

As to `CN(C)C(=O)O[C@@H]1CN[C@H](C#Cc2cc3ncnc(Nc4ccc5c(cnn5Cc5cccc(F)c5)c4)c3s2)C1`, the inhibition came out at 9.66%.

As to `Clc1ccc2c(NN=Cc3ccco3)ccnc2c1`, the inhibition stood at 3.49%.

Turning to `OC(CNCCc1ccccc1)Cn1c2ccc(Cl)cc2c2cc(Cl)ccc21` (stereo not given), the inhibition is -1.78%.

Turning to `Cc1cc(C=C(P(=O)(OC(C)C)OC(C)C)P(=O)(OC(C)C)OC(C)C)c2ccccc2c1O`, the inhibition is 7.2%.

Regarding `Nc1nccc2ccc(-c3ccc4nccn4c3)cc12`, the inhibition amounted to 3.17%.

With `Oc1ccc(Br)cc1C(O)CNCc1ccccc1OCc1ccccc1` (stereo not given), the inhibition worked out at 3.54%.

Consider `O=c1cc(NCCCNCc2cn(S(=O)(=O)c3ccccc3)c3ccccc23)[nH]c2ccccc12`, for which the inhibition was -0.55%.

In the case of `O=C(C=Cc1ccc(Cl)c(Cl)c1)NC1CCN(CCc2ccccc2)CC1`, the inhibition was found to be 1.06%.

As for `CC(C)N(Cc1ccccc1)C(=O)CN1C(=O)COc2ccc(S(=O)(=O)N3CCCCCC3)cc21`, the inhibition stood at 1.02%.

As to `COc1cc2ncnc(Nc3ccc(OCc4ccccc4)c(OCc4ccccc4)c3)c2cc1OC`, the inhibition was 5.44%.

With `CN(C(=O)c1ccccc1)C1c2cc(C#N)ccc2OC(C)(C)C1O` (stereo not given), the inhibition worked out at 0.76%.

Take `Cc1cnc(NCC2CCCCC2)nc1N[C@@H](CC(C)C)C(=O)Nc1ccccc1`: the inhibition was 1.5%.

As for `CNC(=O)Cc1ccc(C(=O)Nc2cccc(-c3ccc(-c4nc5cccc(C)c5[nH]4)s3)c2)cc1`, the inhibition was 2.74%.

On to `CN1CCN(c2cc(NC(=O)c3ccc(-c4ccc(C#N)cc4)cc3)ccc2Cl)CC1`, for which the inhibition is -0.14%.

With `CCOc1ccc2c(=NN=Cc3cccc(F)c3)cc(C)[nH]c2c1`, the inhibition was found to be 1.08%.

Consider `CCCc1ccc(S(=O)(=O)NC2CCN(c3ccnc(Nc4ccc(F)cc4)n3)C2)cc1` (stereo not given), for which the inhibition was 0.26%.

Turning to `COc1ccc2nccc(N3CCC(NCCNCc4ccc5c(n4)NC(=O)CO5)C3)c2n1` (stereo not given), the inhibition is 1.28%.

`CC(C)C[C@H](NC(=O)c1ccc(OCCN2CCOCC2)cc1)C(=O)NC(/C=N/N1CCCC1=O)C(C)C` (stereo not given in full): the inhibition is 3.56%.

On to `CNc1ccc(CNCc2cccc(-c3ccc(-c4nc5cccc(C)c5[nH]4)s3)c2)cc1`, for which the inhibition was found to be 5%.

Turning to `CC(=O)Nc1cccc(-c2cnc(N)c3cc(-c4ccc5c(c4)OCO5)ccc23)c1`, the inhibition worked out at 7.74%.

`COc1nc2c(N3CCN(CCNCc4ccc5c(n4)NC(=O)CS5)CC3)ccnc2cc1F`: the inhibition was -0.85%.

Take `O=C1CCCN1CCCNCc1ccc(-c2ccc(-c3nc4cc(C(F)(F)F)ccc4[nH]3)cc2)cc1`: the inhibition came out at 2.91%.

On to `FC(F)(F)c1ccc2[nH]c(-c3ccc(-c4ccc(CNCC5CCCO5)cc4)cc3)nc2c1` (stereo not given), for which the inhibition worked out at 2.61%.

Take `O=C(Nc1ccc(-c2csc(-c3nc4ccccc4[nH]3)c2)cc1)Nc1ccc(F)c(F)c1F`: the inhibition worked out at 2.98%.

Take `CCC[C@@H]([C@@H](Cc1ccc(C)s1)C(=O)N[C@@H](CNC(C)=O)C(=O)Nc1nccs1)N(O)C=O`: the inhibition turned out to be 9.56%.

On to `O=C(Nc1ccc(-c2cccc(-c3nc4ccccc4[nH]3)c2)cc1)Nc1ccc2c(c1)OCO2`, for which the inhibition was found to be 2.62%.

With `O=C(NC1CCC(N2CCC(O)(c3ccc(F)cc3)CC2)CC1)c1cc2ccccc2[nH]1` (stereo not given), the inhibition was 2.62%.

Turning to `COc1ccc2nccc(N3CCC(CCNCc4ccc5c(n4)NC(=O)CO5)CC3)c2n1`, the inhibition was found to be 0.67%.

Regarding `CCn1c(Sc2ccc(C#N)c([N+](=O)[O-])c2)nnc1-c1cc(OC)cc(OC)c1`, the inhibition is 0.59%.

For the compound `OCCN1CCN(Cc2cccc(-c3ccc(-c4nc5cc(C(F)(F)F)ccc5[nH]4)s3)c2)CC1`, the inhibition is -3.19%.

Consider `CCC(=O)Nc1cc(=O)[nH]c2nc(-c3ccc(Cl)cc3)nn12`, for which the inhibition is -2.09%.

On to `CN1CCC(N2CCN(Cc3ccc(-c4ccc(-c5nc6ccccc6[nH]5)s4)cc3)CC2)CC1`, for which the inhibition came out at 8.75%.

For `COc1cc2nc(N3CCN(C(=O)c4ccco4)CC3)nc(NCc3ccccc3)c2cc1OC`, the inhibition was determined as 15.2%.

`CC(C)c1ccc(N2CCN(CCCCNC(=O)c3ccc(NC(=O)c4cc(Cl)cc(Cl)c4)cc3)CC2)cc1`: the inhibition amounted to 1.11%.

As to `O=C(NC1CCN(CCCc2ccccc2)CC1)c1ccc(-c2cccc(C(F)(F)F)c2)s1`, the inhibition was 1.23%.
